This is an account of results in the supplement of paper PMC4709259.

Where a name gives a salt, the structure may show the parent alone. ± gives the standard deviation.

For the first experiment, the system named is Jurkat. Kind of experiment: mean cell size (FSC-A) relative to DMSO control (fraction of control); higher = larger cells. The note with it: 48 h. Summed up:
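Jurkat cells at 600 cells/µl were incubated for 1 h and then treated for 48h with the Enzo Screen-Well FDA Approved Drug Library v2.0 at 25µM, with DMSO at 0.9% (v/v) final. Compounds that reduced counts below 20% of controls were retested in 10-fold dilutions down to 25nM. Cell count and mean cell size, taken as forward scatter area, were measured by flow cytometry relative to solvent-only controls. Each plate carried 6-12 controls, and values are means of 3 biological replicates.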
`N[C@@H](Cc1cc(I)c(Oc2cc(I)c(O)c(I)c2)c(I)c1)C(=O)O` [Levothyroxine·Na] (concentration: 25 µM) showed a mean cell size of 1.02 ± 0.059. The same measure, in the same setting: then `COc1ccc(O)cc1` [Mequinol] (concentration: 25 µM), with 1.15 ± 0.034; and `O=C1c2cccc3c2[C@H](CCC3)CN1[C@@H]1CN2CCC1CC2` [Palonosetron·HCl] (concentration: 25 µM), with 1.07 ± 0.033; and `CC(=O)NCCCS(=O)(=O)O` [Acamprosate] (concentration: 25 µM), with 1.05 ± 0.062. Same read-out and setting: then `COc1cc(C(C)=O)ccc1OCCCN1CCC(c2noc3cc(F)ccc23)CC1` [Iloperidone] (concentration: 25 µM), with 0.954 ± 0.031; and `CCOc1nc2cccc(C(=O)O)c2n1Cc1ccc(-c2ccccc2-c2nnn[nH]2)cc1` [Candesartan] (concentration: 25 µM), with 1.01 ± 0.042; and `C[N+](C)(C)C[C@H](O)CC(=O)[O-]` [Levocarnitine] (concentration: 25 µM), with 0.938 ± 0.013. `OCCN1CCN(CCCN2c3ccccc3Sc3ccc(C(F)(F)F)cc32)CC1` [Fluphenazine·HCl] (concentration: 2.5 µM): the mean cell size is 1.13 ± 0.017.

In the case of `Cn1cnc([N+](=O)[O-])c1Sc1ncnc2[nH]cnc12` [Azathioprine] (concentration: 25 µM), the mean cell size amounted to 1.02 ± 0.036. `CN(C)c1cc(NC(=O)CNC(C)(C)C)c(O)c2c1C[C@H]1C[C@H]3[C@H](N(C)C)C(=O)C(C(N)=O)=C(O)[C@@]3(O)C(=O)C1=C2O` [Tigecycline] (concentration: 25 µM) yielded a mean cell size of 1.01 ± 0.051. `CC(N)C12CC3CC(CC(C3)C1)C2` (stereo not drawn) [Rimantadine·HCl] (concentration: 25 µM) displayed a mean cell size of 1.02 ± 0.055. Same read-out and setting: then `CN(C)CCOC(=O)C(c1ccccc1)C1(O)CCCC1` (stereo not drawn) [Cyclopentolate] (concentration: 25 µM), with 0.996 ± 0.057.

The subject of the next experiment is Jurkat. Put plainly: cell count relative to DMSO control (fraction of control); higher = more cells (less growth inhibition). To be noted: 48 h.
The molecule `Nc1ccc(S(N)(=O)=O)cc1` [Sulfanilamide] (concentration: 25 µM) came in with a cell count of 0.546 ± 0.18. Turning to `CN1CCC(=C2c3ccccc3CC(=O)c3sccc32)CC1` [Ketotifen Fumarate] (concentration: 25 µM), the cell count turned out to be 0.856 ± 0.071. For the molecule `C[N+](C)(C)CC(=O)O` [Betaine] (concentration: 25 µM), the cell count worked out at 0.449 ± 0.066. As for `Cn1c(=O)c2c(ncn2C)n(C)c1=O` [Caffeine] (concentration: 25 µM), the cell count turned out to be 1 ± 0.093.

Consider `C[N+]1(C)[C@@H]2CC[C@H]1C[C@@H](OC(=O)C(O)c1ccccc1)C2` (stereo partly drawn) [Homatropine Methylbromide] (concentration: 25 µM), for which the cell count worked out at 0.565 ± 0.018. Molecule `COC(=O)C1=C(C)NC(C)=C(C(=O)OCC(C)C)C1c1ccccc1[N+](=O)[O-]` (stereo not drawn) [Nisoldipine] (concentration: 25 µM) displayed a cell count of 0.342 ± 0.015. Same read-out and setting: the same measure for `NC[C@H](O)c1ccc(O)c(O)c1` [Norepinephrine Bitartrate Monohydrate] (concentration: 25 µM): 0.658 ± 0.17. `CC(=O)NO` [Acetohydroxamic Acid] (concentration: 25 µM): the cell count turned out to be 0.755 ± 0.016.

On to `Nc1nc2c(ncn2COCCO)c(=O)[nH]1` [Acyclovir (Acycloguanosine) Zovirax] (concentration: 25 µM), for which the cell count was found to be 0.842 ± 0.022. Take `CCOC(=O)[C@H](CCc1ccccc1)N[C@@H](C)C(=O)N1[C@H](C(=O)O)C[C@H]2CCCC[C@@H]21` [Trandolapril] (concentration: 25 µM): the cell count was 0.924 ± 0.12. Same read-out and setting: then `CCC[C@H](N[C@@H](C)C(=O)N1[C@H](C(=O)O)C[C@@H]2CCCC[C@@H]21)C(=O)OCC` [Perindopril Erbumine] (concentration: 25 µM), with 0.637 ± 0.091; and `Nc1ccc(C(=O)NCC(=O)O)cc1` [Aminohippurate·Na] (concentration: 25 µM), with 0.792 ± 0.089; and `CNC[C@H](O)c1cccc(O)c1` [Phenylephrine] (concentration: 25 µM), with 0.873 ± 0.15.

For `CN1CCN(C2=Nc3ccccc3Oc3ccc(Cl)cc32)CC1` [Loxapine Succinate] (concentration: 25 µM), the cell count worked out at 1.16 ± 0.1. Still for that read-out and setting: the same measure for `OCCOCCN1CCN(C(c2ccccc2)c2ccc(Cl)cc2)CC1` (stereo not drawn) [Hydroxyzine Dihydrochloride] (concentration: 25 µM): 0.968 ± 0.063. Consider `CC(=O)N1CCN(c2ccc(OCC3COC(Cn4ccnc4)(c4ccc(Cl)cc4Cl)O3)cc2)CC1` (stereo not drawn) [Ketoconazole] (concentration: 25 µM), for which the cell count worked out at 0.564 ± 0.035.
